Data: paper PMC4336329 (PLoS ONE, 2015)
In all, about 310,000 compounds went through this assay and about 14,000 (4.5%) showed an effect of 50% or more. The effect is printed as a negative number. The full list was thinned out, with strong results kept by preference.

Target: human ether-à-go-go-related gene (hERG) potassium channel (human, UniProt Q12809)
Experiment: primary screen, population patch clamp on CHO cells stably expressing hERG; higher = less effect of the substance
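Further: peak tail current of the secondary pulse compared with the same well before compound.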

Chain of human ether-à-go-go-related gene (hERG) potassium channel (Q12809 whole entry, looked up): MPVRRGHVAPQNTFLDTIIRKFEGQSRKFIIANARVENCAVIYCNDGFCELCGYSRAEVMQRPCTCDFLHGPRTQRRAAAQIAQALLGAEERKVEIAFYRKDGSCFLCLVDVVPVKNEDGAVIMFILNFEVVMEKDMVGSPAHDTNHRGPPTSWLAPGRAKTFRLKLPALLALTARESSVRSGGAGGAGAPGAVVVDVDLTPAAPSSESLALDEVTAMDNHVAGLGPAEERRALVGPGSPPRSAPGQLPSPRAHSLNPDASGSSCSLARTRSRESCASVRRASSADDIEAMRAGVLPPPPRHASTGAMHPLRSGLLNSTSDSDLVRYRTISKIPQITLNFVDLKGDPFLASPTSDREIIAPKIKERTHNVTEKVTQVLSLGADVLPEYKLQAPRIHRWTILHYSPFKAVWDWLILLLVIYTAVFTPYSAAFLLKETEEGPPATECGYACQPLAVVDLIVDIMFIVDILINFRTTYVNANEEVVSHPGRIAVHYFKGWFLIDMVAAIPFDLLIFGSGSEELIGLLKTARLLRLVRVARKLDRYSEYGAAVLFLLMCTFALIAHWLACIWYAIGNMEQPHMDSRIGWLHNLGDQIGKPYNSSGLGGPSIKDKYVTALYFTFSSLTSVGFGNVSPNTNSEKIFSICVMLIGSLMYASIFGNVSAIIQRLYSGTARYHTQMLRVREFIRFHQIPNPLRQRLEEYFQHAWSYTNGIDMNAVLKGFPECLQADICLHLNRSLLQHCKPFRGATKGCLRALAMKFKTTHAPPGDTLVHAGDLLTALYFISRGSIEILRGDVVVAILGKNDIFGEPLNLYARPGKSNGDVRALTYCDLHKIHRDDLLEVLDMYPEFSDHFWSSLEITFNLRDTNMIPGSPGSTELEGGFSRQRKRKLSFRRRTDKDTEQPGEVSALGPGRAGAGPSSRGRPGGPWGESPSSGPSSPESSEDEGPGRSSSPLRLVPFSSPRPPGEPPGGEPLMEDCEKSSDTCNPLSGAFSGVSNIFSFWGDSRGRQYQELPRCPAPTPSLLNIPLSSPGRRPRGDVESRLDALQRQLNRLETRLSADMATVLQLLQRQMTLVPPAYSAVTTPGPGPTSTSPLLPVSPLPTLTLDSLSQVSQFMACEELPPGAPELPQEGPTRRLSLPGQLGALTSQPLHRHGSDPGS

| Structure (SMILES) | hERG current change (%, negative = inhibition) at 10uM |
| --- | --- |
| CCc1nc(C)c(C#N)c2cc(OC)c(OC)cc12 | 1.21% |
| C=CCNc1oc(-c2ccco2)nc1S(=O)(=O)c1ccccc1 | -4.58% |
| NC(=S)N/N=C1\CCOc2ccc(Cl)cc21 | 1.36% |
| COc1ccc(C2=CC(c3ccc(Cl)cc3)n3cnnc3N2)cc1OC (stereo not shown) | -52% |
| Cc1ccccc1CN1C2=NCCN2c2ccccc21.Cl | -53.7% |
| Cc1cccc(C(=O)NCC(c2ccco2)N2CCc3ccccc32)c1 (stereo not shown) | -25.6% |
| CC(CN1CCOCC1)C(=O)c1ccccc1.Cl (stereo not shown) | 8.47% |
| COc1ccc(NC(=S)N2CCN(CCN=CC3=C(O)CC(c4ccccc4)CC3=O)CC2)cc1 (stereo not shown) | -45.7% |
| COc1ccc(OC)c(NC(=O)c2ccccc2SC)c1 | -40.2% |
| COC(=O)c1ccc(COc2ccccc2/C=C/C(=O)c2ccc(OCC(=O)O)cc2)cc1 | 3.76% |
| COC(=O)CN1C(=O)[C@H]2[C@@H](c3ccc(C)o3)N3C(=O)CN(Cc4ccccn4)C(=O)[C@@]3(Cc3ccccc3)[C@H]2C1=O | 21.5% |
| S=C(NCCCN1CCOCC1)NC1CCCC1 | 8.32% |
| O=C(Cc1ncc(C(F)(F)F)cc1Cl)N1CCN(c2cccc(Cl)c2)CC1 | -60.6% |
| COc1ccc(CCN=C(N)NS(=O)(=O)c2cc(F)ccc2F)cc1 | -17.2% |
| COc1cccc(CNCCO)c1OCc1ccccc1Cl.Cl | -8.68% |
| Cc1ccc(NC(=O)c2cccc(C(F)(F)F)c2)cc1NC(=O)c1[nH]cnc1C(N)=O | -1.07% |
| CCN(CC(=O)NCCCN1CCOCC1)S(=O)(=O)c1cc(Cl)ccc1Cl | 6.16% |
| CC(C)C(=O)N/N=C/c1ccc(OCc2ccccc2)cc1 | 17.8% |
| O=C(N/C(=C/c1cccc([N+](=O)[O-])c1)C(=O)N1CCOCC1)c1ccc(Br)cc1 | -46.6% |
| CCN(CC)S(=O)(=O)c1ccc(NS(=O)(=O)c2cccc(C)c2)cc1 | -20.4% |
| Cc1ccc(Nc2ncnc(N)n2)cc1 | 9.24% |

| Structure (SMILES) | hERG current change (%, negative = inhibition) at 10uM |
| --- | --- |
| O=C(Nc1ccnn1C1CCN(Cc2ccccc2OCCO)CC1)c1cccc(F)c1 | -34.8% |
| c1ccc(CN2CCN(C(c3ccccc3)c3nnnn3Cc3ccccc3)CC2)cc1 (stereo not shown) | -64.7% |
| CCOC(=O)c1ccccc1NC(=S)N1CC(C)CC(C)C1 (stereo not shown) | -7.45% |
| CCCCOc1ccc(Nc2cc(Cl)ccc2C(=O)O)cn1 | 23.5% |
| Cc1ccc(-n2c(C)c([N+](=O)[O-])c3ccc(O)c(CN(C)C)c32)cc1 | -23.6% |
| COc1ccc(NS(=O)(=O)c2cnc[nH]2)cc1 | 17.4% |
| Cc1cccn2c(=O)c3cc(C(=O)N4CCOCC4)n(C)c3nc12 | -32.1% |
| Cc1cc(=O)oc2c(C)c(OCC(=O)N3CCN(c4ccccc4)CC3)ccc12 | -24.8% |
| Cc1ccccc1-c1nc(P(=O)(c2ccccc2)c2ccccc2)c(N2CCOCC2)o1 | -19.5% |
| CCOC(=O)c1[nH]c2ccccc2c1NC(=S)Nc1cccc(C)c1C | -5.81% |
| Cc1ccccc1CN1CCN(CCCc2ccccc2)C(CCO)C1 (stereo not shown) | -70% |
| COc1ccc(CN2CCCC(C(=O)N3CCCC3)C2)c(OC)c1.O=C(O)C(=O)O (stereo not shown) | -9.41% |
| Cl.OC(CN1CCCCCC1)CN(c1ccccc1)c1ccccc1 (stereo not shown) | -71.8% |
| Clc1cccc(CN2CCCCCC2)c1 | 12.3% |
| COC(=O)C1C(=O)NC(SC)=C(C#N)C1c1ccccc1 (stereo not shown) | 8.09% |
| CN1C(=O)C(=O)/C(=C(/O)c2ccc(Br)cc2)C1c1ccccc1F (stereo not shown) | 8.71% |
| OCC1(CCc2ccccc2)CCN(Cc2ccccc2Cl)CC1 | -86% |
| CCN1CCN(c2ccc(S(=O)(=O)N3CCCCC3)cc2NC(=O)COc2ccc(Cl)c(C)c2)CC1 | -34.5% |
| CCC(C)(C(=O)NC1CCCCC1)N(C(=O)CNC(=O)c1ccccc1)c1c(C)n(C)n(-c2ccccc2)c1=O (stereo not shown) | 10.1% |
| CCOc1ccc(CCNC(=O)C2CCN(c3nnc(-n4cccc4)s3)CC2)cc1OCC | -35.7% |
| CN(C)S(=O)(=O)c1cccc(NC(=O)C2Cc3ccccc3CN2C(=O)c2ccccc2)c1 (stereo not shown) | 4.2% |

| Structure (SMILES) | hERG current change (%, negative = inhibition) at 10uM |
| --- | --- |
| CCOC(=O)C1(Cc2ccccc2Cl)CCN(Cc2csc(C(C)=O)c2)CC1 | -12.3% |
| COC(=O)C(Cc1c[nH]c2ccccc12)NC(=O)c1cncc(Br)c1 (stereo not shown) | 1.85% |
| O=C(O)CCn1c(=S)n(CCC(=O)O)c2ccccc21 | -1.59% |
| CN(Cc1cccnc1)C(=O)Cc1ccc(NS(=O)(=O)c2cccc(C(F)(F)F)c2)cc1 | -57.6% |
| CCCCN(CCO)CCCC | 14% |
| CN(C)c1ccc(NC(=O)Nc2csc3ccccc23)cc1 | 18.4% |
| CCn1cc(CNC(=O)C2CCC(=O)N(Cc3ccccc3F)C2)cn1 (stereo not shown) | 8.25% |
| CSc1ncc(CN2CCN(CCC(C)C)C(CCO)C2)cn1 (stereo not shown) | -1.45% |
| CCCn1c(CC)nc([N+](=O)[O-])c1S(=O)(=O)c1ccccc1 | -23.8% |
| CCn1cc(C(=O)NCc2ccco2)c(=O)c2cc(S(=O)(=O)N3CCc4ccccc4C3)ccc21 | -15.3% |
| CCOC(=O)Cc1csc(NC(=O)CSc2nnc(-c3ccncc3)n2Cc2ccco2)n1 | -5.63% |
| Cc1ccc(-n2c(C)nnc2SCC(=O)N2CCc3ccccc3C2)cc1C | -21.9% |
| CC(C)Cn1c(N)c(C(=O)COC(=O)c2cccc(Cl)c2)c(=O)n(C)c1=O | -6.08% |
| Cc1ccc(-c2nnc(CCC(=O)NCC3C4CC5CC(C4)CC3C5)o2)s1 (stereo not shown) | -6.1% |
| Cc1cc(C)n(Cc2ccc(C(=O)Nc3ccc(Br)cc3C)o2)n1 | -19.4% |
| Cc1ccc(CNC(=O)C23CN(Cc4ccccc4)CC2C(c2cccc([N+](=O)[O-])c2)=NO3)cc1 (stereo not shown) | -0.125% |
| COc1c(C)cc(C(=O)C2CCCN(Cc3ccc(Oc4ncccn4)cc3)C2)cc1C (stereo not shown) | -68.9% |
| Cc1ccc(C(=O)NC(C(=O)Nc2ccccc2)c2ccccc2)cc1 (stereo not shown) | 19.7% |
| CCCNC(=O)c1onc(CSc2nc3ccccc3[nH]2)c1C(=O)NCCC | -35.7% |
| COc1ccccc1P(=O)(c1ccccc1)c1ccccc1 | 15.1% |
| CCCC(=O)Nc1ccc2c(c1)nc(CCN1CCCCC1)n2C | -4.96% |

| Structure (SMILES) | hERG current change (%, negative = inhibition) at 10uM |
| --- | --- |
| CCN1CCc2c(sc(NC(=O)COc3ccccc3)c2C(=O)OC)C1.Cl | -62.6% |
| CC1CCN(c2ccc3nnc(CCC(=O)N4CCCCC4)n3n2)CC1 | -3.14% |
| Cc1ccc2nc3nc(NCC4CCCO4)c(C(=O)NC4CCCC4)cc3c(=O)n2c1 (stereo not shown) | -75.6% |
| Cc1ccc(NC(=O)c2cn(CCC#N)nc2-c2ccc3c(c2)OCCO3)c([N+](=O)[O-])c1 | -33.9% |
| O=C(NN=C1C2CC3CC1CC(Cl)(C3)C2)c1cccs1 | 8.54% |
| CC1(C)Cc2cccc(OCC(=O)NCc3ccccc3F)c2O1 | -5.79% |
| CCOc1ccc(CN2CCN(Cc3cc4c(cc3Cl)OCO4)CC2CCO)cc1 (stereo not shown) | -73.3% |
| CCNC(=O)/C(C#N)=C/c1c(N2CCN(c3ccccc3)CC2)nc2ccccn2c1=O | -66.3% |
| CCN1CCN(c2ccc(NC(=O)COc3ccccc3Cl)cc2)CC1 | -40.7% |
| CC(=O)C1=C(C)Nc2ncnn2C1c1ccc(Cl)cc1Cl (stereo not shown) | 2.23% |
| Cc1cccc2sc(NC(=O)CN(C)S(=O)(=O)c3ccc(Br)s3)nc12 | -2.49% |
| Cc1nc(C(C)NC(=O)CCc2nnc(-c3ccsc3)o2)cs1 (stereo not shown) | 15.8% |
| CC(=O)Nc1cc(-c2nn(CC(=O)N3CCCCC3)c(=O)c3ccccc23)ccc1N1CCOCC1 | 2.8% |
| CCCN1CCC(NC(=O)C2CCCCC2C(=O)O)CC1 (stereo not shown) | -1.65% |
| COc1ccccc1Nc1nc(N)nc(CN2CCc3ccccc3C2)n1 | -44.8% |
| COc1ccccc1/C=C/C(=O)Nc1nc(N)n(-c2ccccc2)n1 | -33.8% |
| Cc1ccccc1N1CCN(C2CCCN(C(=O)c3cc(C(C)C)[nH]n3)C2)CC1 (stereo not shown) | -61.2% |
| CC1CCN(C(=O)c2cccc(S(=O)(=O)N3CCN(c4ccccc4)CC3)c2)CC1 | 2.41% |
| Cc1cc(C)nc(SCC(=O)Nc2ncc3c(n2)CC(C)(C)CC3=O)n1 | -13.1% |
